Experiment [1] in a line: Wnt pathway potentiators raising nuclear beta-catenin – imaging, WNT3A-conditioned medium, mouse C2C12, NPC library, primary screen (AID 1117326; in the data active = nuclear beta-catenin stimulation mostly above about 4.2%, no sharp cut-off; inactive = mostly below about 10%; note: reference of the scale not given here). The conditions noted are these: stronger effect = higher value.
A short description of experiment [2]: stimulators of insulin release from INS-1E, primary screen, cell-based, 5 mM glucose, NPC library (AID 1117329;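 active = compound raises insulin release from rat beta cells at 5 mM glucose, no numeric limit stated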; note: reference of the scale not given here). Conditions: rat INS-1E insulin secretion, at 10 µM, stronger effect = higher value.
A short description of experiment [3]: growth inhibition of GSK3B-pretreated HCT116 cells – cell-based, CellTiter-Glo, 0.2 to 20 µM (AID 1117336;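 active = compounds lowering colon cancer cell viability after pretreatment blocking the GSK3B kinase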). Conditions: HCT116 viability after GSK3B inhibitor, at 20 µM, stronger effect = higher value. In general terms: ATP-based viability assays read luminescence as a measure of living cells.
The nature of experiment [4]: inhibition of endothelial tube formation, primary screen, imaging, VEGF stimulated, CD31 staining, tube area, NPC library (AID 1117340;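 active = compound that reduces growth-factor-driven endothelial tube area in a mixed cell culture, no cutoff stated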). Conditions: VEGF-stimulated ADSC/ECFC co-culture, at 10 µM, stronger effect = higher value.
A short description of experiment [5]: GLP1 release stimulators, primary, NCI-H716, NPC library (AID 1117341). Note: reference of the scale not given here. Conditions: NCI-H716 cells, at 10 µM, stronger effect = higher value.
Experiment [6] is described as follows: HCT116 colon cancer cell growth inhibition, primary screen, CellTiter-Glo luminescence, NPC library (AID 1117342;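 active = compounds that lower survival of HCT116 colon cancer cells in the luminescence readout, no numeric limit stated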). Conditions: at 20 µM (top of the series).
The nature of experiment [7]: reduced SW480 viability measured with CellTiter-Glo, NPC library, primary (AID 1117343;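 active = compounds that lower viability of the colon cancer cells in the luminescence readout, with no numeric limit stated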). Conditions: CellTiter-Glo luminescence; at 20 µM (top of the series).
The nature of experiment [8]: NPC library primary testing for decreased DLD-1 cell viability via CellTiter-Glo (AID 1117346;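 active = compounds that lower survival of DLD-1 colon cancer cells in the luminescence readout, no cutoff given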). The conditions noted are these: DLD-1 viability, CellTiter-Glo luminescence; at 20 µM (top of the series).

The source made the active and inactive calls.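 Rule for the calls, unless noted: active = compound raises GLP1 secretion from the human gut endocrine cells, with no numeric limit stated; inactive = the rest.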

In the case of `N=C(N)n1cccn1`, the nuclear beta-catenin stimulation in experiment [1] (at 10 µM) was 0.3% (inactive); in experiment [1] (stimulation, at 2 µM) it was 0%. Also, in experiment [2], the insulin secretion stimulation was 9.4% (inactive). In experiment [3], the viability decrease is -5.8% (inactive). Further, the tube area decrease in experiment [4] is 4.7% (inactive). In experiment [5], the GLP1 secretion stimulation is -3.7% (inactive). Besides, in experiment [6], the inhibition of viability was 6.5% (inactive). The viability decrease (inhibition) in experiment [7] was 16.1% (inactive); in experiment [8] it was -2.6% (inactive).

With `Cn1cc(C(=O)[C@@H]2CCc3nc[nH]c3C2)c2ccccc21`, the nuclear beta-catenin stimulation in experiment [1] (at 10 µM) was 2.4% (inactive); in experiment [1] (stimulation, at 2 µM), -0.1%. Moreover, the insulin secretion stimulation in experiment [2] is 5.1% (inactive). Moreover, the viability decrease in experiment [3] was 2.2% (inactive). Also, the tube area decrease in experiment [4] was 17.2% (inactive). In experiment [5], the GLP1 secretion stimulation is 0.6% (inactive). In experiment [6], the inhibition of viability was -2.5% (inactive). Moreover, the viability decrease (inhibition) was 11.2% (inactive) in experiment [7] and -4.05% (inactive) in experiment [8].

For `O=C(Cn1ccnc1[N+](=O)[O-])NCc1ccccc1`, the nuclear beta-catenin stimulation is -0.6% (inactive) in experiment [1] (at 10 µM) and 0.4% in experiment [1] (stimulation, at 2 µM). In addition, in experiment [2], the insulin secretion stimulation was -1.9% (inactive). Also, the viability decrease in experiment [3] is -22.5% (inactive). The tube area decrease in experiment [4] is -8.5% (inactive). Further, the GLP1 secretion stimulation in experiment [5] is -4.4% (inactive). In addition, the inhibition of viability in experiment [6] is 1.8% (inactive). Besides, the viability decrease (inhibition) in experiment [7] was 7.9% (inactive); in experiment [8] it was 1% (inactive).

With `C[C@H]1NCc2cc(-c3ccc4c(=O)c(C(=O)O)cn(C5CC5)c4c3OC(F)F)ccc21`, the nuclear beta-catenin stimulation is 4.5% (inactive) in experiment [1] (at 10 µM) and 1.3% in experiment [1] (stimulation, at 2 µM). For the same molecule, the insulin secretion stimulation in experiment [2] is 0.3% (inactive). For the same molecule, the viability decrease in experiment [3] is 2.4% (inactive). Besides, in experiment [4], the tube area decrease is 9.5% (inactive). Besides, the GLP1 secretion stimulation in experiment [5] was -0.7% (inactive). Further, the inhibition of viability in experiment [6] was 20.1% (inactive). Besides, the viability decrease (inhibition) in experiment [7] was -3.4% (inactive); in experiment [8], 2.9% (inactive).

For `O=C(O)c1c(O)c(-c2ccccc2)nc2ccccc12`, the nuclear beta-catenin stimulation in experiment [1] (at 10 µM) was 0.5% (inactive); in experiment [1] (stimulation, at 2 µM) it was -0.8%. In addition, the insulin secretion stimulation in experiment [2] was 3% (inactive). Moreover, the viability decrease in experiment [3] was 66.1% (active). In experiment [4], the tube area decrease is 2.6% (inactive). Also, in experiment [5], the GLP1 secretion stimulation is -0.1% (inactive). In addition, in experiment [6], the inhibition of viability was 39.2% (inactive). The viability decrease (inhibition) is 107% (active) in experiment [7] and 39% (inactive) in experiment [8].

In the case of `Oc1cccc(-c2c3nc(c(-c4cccc(O)c4)c4ccc([nH]4)c(-c4cccc(O)c4)c4nc(c(-c5cccc(O)c5)c5ccc2[nH]5)CC4)C=C3)c1`, the nuclear beta-catenin stimulation was 24.3% (inactive) in experiment [1] (at 10 µM) and -1.7% in experiment [1] (stimulation, at 2 µM). Also, in experiment [2], the insulin secretion stimulation is -1.15% (inactive). In addition, the viability decrease in experiment [3] is 95.2% (active). For the same molecule, in experiment [4], the tube area decrease was -79.5% (inactive). Also, the GLP1 secretion stimulation in experiment [5] is 13.6% (inactive). For the same molecule, the inhibition of viability in experiment [6] is 109% (active). Besides, the viability decrease (inhibition) is 141% (active) in experiment [7] and 95.7% (active) in experiment [8].

On to `CC(C)C(=O)Nc1cccc(C(F)(F)F)c1`, for which the nuclear beta-catenin stimulation in experiment [1] (at 10 µM) was 1% (inactive); in experiment [1] (stimulation, at 2 µM), 1.2%. In addition, in experiment [2], the insulin secretion stimulation was 2.1% (inactive). The viability decrease in experiment [3] is 9.3% (inactive). The tube area decrease in experiment [4] was -5.2% (inactive). In addition, the GLP1 secretion stimulation in experiment [5] is 4.8% (inactive). The inhibition of viability in experiment [6] is 0.9% (inactive). Also, the viability decrease (inhibition) in experiment [7] is -24.6% (inactive); in experiment [8], -1% (inactive).

As for `CCCc1ccc(OCC(=O)N2CCN(C(=O)COc3ccc(CCC)cc3OC)CC2)c(OC)c1`, the nuclear beta-catenin stimulation was 0.8% (inactive) in experiment [1] (at 10 µM) and 2.5% in experiment [1] (stimulation, at 2 µM). Besides, the insulin secretion stimulation in experiment [2] was 2.6% (inactive). The viability decrease in experiment [3] was -50.5% (inactive). Further, the tube area decrease in experiment [4] is 43.5% (active). The GLP1 secretion stimulation in experiment [5] was 10.9% (inactive). The inhibition of viability in experiment [6] is 48.2% (inactive). Further, the viability decrease (inhibition) in experiment [7] is 97.2% (active); in experiment [8] it was 101% (active).

(Values after PubChem BioAssay.)
